Screens (PubChem BioAssay)
A selection: hits, their analogues and other compounds. The true share with any hit is near 2.7%.
PAFAH1B2 FP inh: blocks human PAF acetylhydrolase 1b catalytic subunit 2 | inhibition, % at 3.39 µM | 1.2% of 340,000 active | recombinant PAFAH1B2, FP-rhodamine activity probe, fluorescence polarization;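 active means inhibition above the mean of all tested compounds plus 3 SD, cut at about 24% in these data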;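 further: 0% = enzyme with DMSO and 100% = wells lacking PAFAH1B2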
Target sequence (P68402 whole entry, looked up): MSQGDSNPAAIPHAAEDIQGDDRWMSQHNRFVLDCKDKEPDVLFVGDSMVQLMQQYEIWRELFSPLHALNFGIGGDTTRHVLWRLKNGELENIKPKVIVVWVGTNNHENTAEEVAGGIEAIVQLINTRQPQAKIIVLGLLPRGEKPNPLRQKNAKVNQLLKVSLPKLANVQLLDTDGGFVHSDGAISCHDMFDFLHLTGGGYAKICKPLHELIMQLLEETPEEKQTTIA
PAFAH1B3 inh: blocks human PAF acetylhydrolase 1B catalytic subunit 3; recombinant PAFAH1B3, FP-rhodamine probe, fluorescence polarization; AID 492972; 0.28% of 340,000 active; inhibition, % at 3.39 µM;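 active means inhibition above the screen-wide average of all tested compounds plus 3 SD, cut at about 25% in these data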;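 further: 0% = enzyme with DMSO only and 100% = wells lacking PAFAH1B3 protein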
Target sequence (Q15102 whole entry, looked up): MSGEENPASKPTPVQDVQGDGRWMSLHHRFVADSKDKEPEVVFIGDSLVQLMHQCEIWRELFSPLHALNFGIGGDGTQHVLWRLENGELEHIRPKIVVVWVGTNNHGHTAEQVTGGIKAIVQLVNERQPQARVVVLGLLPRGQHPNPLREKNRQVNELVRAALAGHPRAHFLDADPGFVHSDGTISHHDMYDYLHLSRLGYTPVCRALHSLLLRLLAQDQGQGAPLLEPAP
pPAFAH FP inh: pPAFAH (human) enzyme inhibition; Q13093; recombinant pPAFAH, FP-rhodamine probe fluorescence polarization; inhibition, % at 3.39 µM; 1.5% of 330,000 active;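 active means inhibition above the mean inhibition across the screen plus 3 SD, cut at about 25% in these data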;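 further: inhibitors block binding of the rhodamine activity-based probe so polarization drops; 0% = enzyme with DMSO and 100% = wells lacking pPAFAH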
TCR-CD3 inh: human TCR-CD3 binding inhibition. TAMRA-labeled TCR probe fluorescence, biochemical. inhibition, % at 9.4 µM. 0.37% of 360,000 active. AID 651800; in the data active means inhibition above about 19%;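 further: recombinant mutant TCR 2C K166C tagged with TAMRA read by polarization; 0% = receptor in buffer alone and 100% = receptor with positive control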
PAFAH2 inh: inhibitors of human PAFAH2 | Q99487 | recombinant PAFAH2, FP-rhodamine activity probe, fluorescence polarization | inhibition, % at 3.39 µM | 0.99% of 340,000 active | AID 492956;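 active means inhibition above the mean over all tested compounds plus 3 SD, cut at about 30% in these data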;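 further: inhibitors block probe labeling of enzyme so polarization drops; 0% = enzyme with DMSO and 100% = wells lacking PAFAH2 protein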
* hit, by the source's call.

For COc1ccc(C[C@](C)(N)C(=O)O)cc1OC the results were PAFAH1B2 FP inh 1, PAFAH1B3 inh 6, pPAFAH FP inh -2, TCR-CD3 inh 5 and PAFAH2 inh 11.
`Cc1ccc(-c2csc(Cc3nc(-c4ccc5c(c4)CCC(=O)N5)cs3)n2)cc1` gave PAFAH1B2 FP inh 3, PAFAH1B3 inh 11, pPAFAH FP inh 26*, TCR-CD3 inh 2 and PAFAH2 inh 10.
Screening CCC(C)NC(=O)Cn1nc(Cc2ccncc2)c2ccccc2c1=O (stereo not given) returned PAFAH1B2 FP inh 4, PAFAH1B3 inh 1, pPAFAH FP inh 0, TCR-CD3 inh -1 and PAFAH2 inh -11.
O=S(=O)(O)c1cc(O)c2ccc(Nc3ccccc3)cc2c1 was read as PAFAH1B2 FP inh 22, PAFAH1B3 inh 43*, TCR-CD3 inh 35* and PAFAH2 inh 66*.
`Cn1c(CCN2CCCC2)nc2cc(NS(=O)(=O)c3ccc(Cl)cc3)ccc21` gave PAFAH1B2 FP inh 28*, PAFAH1B3 inh 2, pPAFAH FP inh 10, TCR-CD3 inh 2 and PAFAH2 inh 5.
Screening CCCCn1c(N)c(N(CC)C(=O)C2CCC2)c(=O)[nH]c1=O returned PAFAH1B2 FP inh 5, PAFAH1B3 inh -1, pPAFAH FP inh 0, TCR-CD3 inh 4 and PAFAH2 inh -1.
Screening CC(CCc1ccccc1)NS(=O)(=O)c1ccccc1F (stereo not given) returned PAFAH1B2 FP inh 29*, PAFAH1B3 inh 6, pPAFAH FP inh 4, TCR-CD3 inh -5 and PAFAH2 inh 4.
CCOC(=O)c1cc2c(N)c(C(=O)c3ccc(Br)cc3)sc2[nH]c1=O was read as PAFAH1B2 FP inh 32*, PAFAH1B3 inh 12, pPAFAH FP inh 10, TCR-CD3 inh 2 and PAFAH2 inh 32*.
Screening Cc1ccc(C)n1-c1ccc(C(=O)O)cc1 returned pPAFAH FP inh 31*.
For COc1ccc(NS(=O)(=O)c2ccc3oc(Nc4ccc5c(c4)OCCO5)nc3c2)cc1 the results were PAFAH1B2 FP inh 12, PAFAH1B3 inh 12, pPAFAH FP inh 26*, TCR-CD3 inh -4 and PAFAH2 inh 3.
For C/C(=N/NC(=O)c1cc2ccccc2cc1O)c1ccco1 the results were PAFAH1B2 FP inh 5, PAFAH1B3 inh 15, pPAFAH FP inh 40*, TCR-CD3 inh 3 and PAFAH2 inh -7.
Screening COc1cc(N)ccc1NC(=O)c1cc2ccccc2o1 returned PAFAH1B2 FP inh -3, PAFAH1B3 inh 12, pPAFAH FP inh -4, TCR-CD3 inh -9 and PAFAH2 inh 4.
`O=C(O)CSC1CC(=O)N(c2ccc(Cl)c(Cl)c2)C1=O` (stereo not given) gave PAFAH1B2 FP inh 5, PAFAH1B3 inh 6, pPAFAH FP inh 4, TCR-CD3 inh 6 and PAFAH2 inh -8.
`CCc1ccc(S(=O)(=O)/N=C2/C=C(Sc3ncn[nH]3)C(=O)c3ccccc32)cc1` gave PAFAH1B2 FP inh 50*, PAFAH1B3 inh 50*, pPAFAH FP inh 6 and PAFAH2 inh 41*.
For Cc1cc(C(=O)NC2CCCCC2)c(C)o1 the results were PAFAH1B2 FP inh -1, PAFAH1B3 inh -3, pPAFAH FP inh 1, TCR-CD3 inh 2 and PAFAH2 inh 6.
For CC(=O)Nc1ccc(NC(=O)C(C)OC(=O)c2cccs2)cc1 (stereo not given) the results were PAFAH1B2 FP inh 2, PAFAH1B3 inh 8, pPAFAH FP inh -3, TCR-CD3 inh 4 and PAFAH2 inh 2.
Cc1ccc2[nH]cc(CCNS(=O)(=O)c3ccc(F)cc3)c2c1 was read as PAFAH1B2 FP inh 27*, PAFAH1B3 inh 6, TCR-CD3 inh 2 and PAFAH2 inh 4.
`CCOc1ccccc1Oc1c(C)oc2c(CN3CCN(CCO)CC3)c(O)ccc2c1=O` gave PAFAH1B2 FP inh 7, PAFAH1B3 inh 7, pPAFAH FP inh 1, TCR-CD3 inh 0 and PAFAH2 inh -3.
Screening CC1CCC2C(C1)c1sc(=O)[nH]c1SC2(C)C (stereo not given) returned PAFAH1B2 FP inh 68*, PAFAH1B3 inh 5, pPAFAH FP inh 2, TCR-CD3 inh 2 and PAFAH2 inh -2.
Screening Cc1ccccc1NC(=O)c1ccc2nc(N3CCOCC3)sc2c1 returned PAFAH1B2 FP inh -1, PAFAH1B3 inh -2, pPAFAH FP inh -2, TCR-CD3 inh 2 and PAFAH2 inh 1.
`COC(=O)c1sc2nc(C)nc(SCC(=O)Nc3sccc3C(N)=O)c2c1C` gave PAFAH1B2 FP inh 1, PAFAH1B3 inh -6, pPAFAH FP inh -2, TCR-CD3 inh -1 and PAFAH2 inh -2.
Screening CCC(C)c1ccccc1NC(=O)COC(=O)c1ccc(N2CCCC2)c([N+](=O)[O-])c1 (stereo not given) returned PAFAH1B2 FP inh -2, PAFAH1B3 inh 4, pPAFAH FP inh 30*, TCR-CD3 inh -3 and PAFAH2 inh 79*.
CCOC(=O)C(=C1Nc2ccccc2N1)n1c(-c2cnccn2)nc2ccccc21 was read as TCR-CD3 inh 1.
Screening O=c1ccc2c(ccc3ncccc32)o1 returned TCR-CD3 inh 8.
`Cc1noc(NS(=O)(=O)c2ccc(NC(=O)CSc3nc4ccccc4s3)cc2)c1C` gave PAFAH1B2 FP inh 28*, PAFAH1B3 inh 7, pPAFAH FP inh 0, TCR-CD3 inh 3 and PAFAH2 inh 6.
For CCC(C)C(NC(=O)C(N)CC(C)C)C(=O)NC(CCC(=O)OCc1ccccc1)C(N)=O (stereo not given) the results were PAFAH1B2 FP inh -3, PAFAH1B3 inh -5, pPAFAH FP inh 2, TCR-CD3 inh 4 and PAFAH2 inh -3.
Screening CC(=O)N1CCN(c2ccc(N3CCN(C(C)=O)[C@H](C)C3)c(C)c2)[C@@H](C)C1 returned TCR-CD3 inh -3.
O=C(O)CCn1cc(/C=C\C(=O)c2ccc(Cl)cc2)c(-c2cccc(Br)c2)n1 was read as PAFAH1B2 FP inh 46*, PAFAH1B3 inh 6, pPAFAH FP inh 2, TCR-CD3 inh -3 and PAFAH2 inh 6.
CC1=C(C#N)C(=O)N(C2CCS(=O)(=O)C2)C(=O)/C1=C\c1ccc(C)o1 (stereo not given) was read as pPAFAH FP inh 37*.
O=C(CCCCCBr)N1CCC(CC2CC(c3cccc(Br)c3)=NO2)(C(=O)NCC2CCCCC2)CC1 (stereo not given) was read as PAFAH1B2 FP inh 2, PAFAH1B3 inh 7, pPAFAH FP inh 25*, TCR-CD3 inh -2 and PAFAH2 inh 8.
For COCCCNC(=O)Cn1ccc(N)nc1=O the results were PAFAH1B2 FP inh 5, PAFAH1B3 inh -1, pPAFAH FP inh 2, TCR-CD3 inh 1 and PAFAH2 inh -2.
For CCc1cccc(CC)c1NC(=O)Cn1c(-c2ccccc2Cl)nc2ccccc21 the results were PAFAH1B2 FP inh 4, PAFAH1B3 inh 10, pPAFAH FP inh 7, TCR-CD3 inh 5 and PAFAH2 inh 0.
O=c1[nH]c(SCc2ccc(Cl)cc2)nc2c1CCC2 was read as PAFAH1B2 FP inh 52*, PAFAH1B3 inh 9, pPAFAH FP inh 26*, TCR-CD3 inh 2 and PAFAH2 inh 8.
Screening CN(C)c1ccc(N/C=C/C(=O)c2ccc(F)cc2)cc1 returned PAFAH1B2 FP inh 2, PAFAH1B3 inh 1, pPAFAH FP inh 31* and PAFAH2 inh 7.
Screening CCCN1C(=O)/C(=C/c2c(NCCCOC(C)C)nc3c(C)cccn3c2=O)SC1=S returned PAFAH1B2 FP inh -5, PAFAH1B3 inh 4, pPAFAH FP inh -7 and PAFAH2 inh -9.
